± gives the standard deviation of the averaged measurements. The full data set covers some 5,400 targets. This sample favours those with the largest changes.
Compound: Nc1nc2c(ncn2[C@@H]2O[C@H](COP(=O)(O)OP(=O)(O)OP(=O)(O)O)[C@@H](O)[C@H]2O)c(=O)[nH]1 [guanosine triphosphate]
Assay: NP40-soluble protein abundance relative to vehicle (solubility fold change) (ratio); higher = more soluble protein in presence of GTP
Method in brief: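 Jurkat crude lysate (Dounce-homogenised) was treated with eight concentrations from 0.1 to 10 mM for 10 min at room temperature, then 3 min at 37 °C. It was solubilised with 0.8% NP40 and benzonase (60 min, 4 °C) and ultracentrifuged, and the supernatant was TMT-labelled for LC-MS/MS. Intensities were vsn-normalised, and the value is the fold change against the NP40-processed vehicle per replicate, from three independent experiments.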

Sequence of UniProt Q9NVF7 (Q9NVF7 whole entry): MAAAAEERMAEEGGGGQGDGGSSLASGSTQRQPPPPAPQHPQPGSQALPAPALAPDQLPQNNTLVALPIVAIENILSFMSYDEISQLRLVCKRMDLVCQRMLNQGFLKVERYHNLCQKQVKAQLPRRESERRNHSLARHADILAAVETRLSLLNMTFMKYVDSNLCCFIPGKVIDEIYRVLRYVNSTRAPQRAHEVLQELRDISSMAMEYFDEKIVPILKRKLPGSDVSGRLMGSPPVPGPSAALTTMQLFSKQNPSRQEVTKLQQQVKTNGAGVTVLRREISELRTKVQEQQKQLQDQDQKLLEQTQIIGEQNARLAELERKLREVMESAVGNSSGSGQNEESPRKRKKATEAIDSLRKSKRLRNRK
Sequence of UniProt Q9BVP2 (Q9BVP2 whole entry): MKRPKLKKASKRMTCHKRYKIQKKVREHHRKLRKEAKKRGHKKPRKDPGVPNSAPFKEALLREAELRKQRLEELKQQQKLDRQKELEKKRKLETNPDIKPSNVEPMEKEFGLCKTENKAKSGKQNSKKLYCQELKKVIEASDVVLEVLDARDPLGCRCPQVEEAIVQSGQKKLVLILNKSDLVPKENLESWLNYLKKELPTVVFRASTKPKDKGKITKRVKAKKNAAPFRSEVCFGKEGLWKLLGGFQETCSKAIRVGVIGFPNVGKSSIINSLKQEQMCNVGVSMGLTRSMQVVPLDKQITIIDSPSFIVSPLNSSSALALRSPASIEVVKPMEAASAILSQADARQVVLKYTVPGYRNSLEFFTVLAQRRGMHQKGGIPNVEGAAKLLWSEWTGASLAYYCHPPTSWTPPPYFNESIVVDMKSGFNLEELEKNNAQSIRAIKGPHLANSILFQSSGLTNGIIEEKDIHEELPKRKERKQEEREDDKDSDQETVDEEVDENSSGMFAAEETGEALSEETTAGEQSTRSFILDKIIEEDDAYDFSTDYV
Sequence of UniProt Q9P0P0 (Q9P0P0 whole entry): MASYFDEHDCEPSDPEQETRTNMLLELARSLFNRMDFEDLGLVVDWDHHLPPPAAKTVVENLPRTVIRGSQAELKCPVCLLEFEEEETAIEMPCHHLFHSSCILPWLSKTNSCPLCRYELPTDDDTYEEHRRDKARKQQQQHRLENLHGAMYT
Sequence of UniProt Q9BWJ5 (Q9BWJ5 whole entry): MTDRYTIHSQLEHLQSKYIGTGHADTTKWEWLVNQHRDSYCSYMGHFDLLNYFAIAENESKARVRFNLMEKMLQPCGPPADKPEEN
Sequence of UniProt Q9H0F7 (Q9H0F7 whole entry, one chain of several): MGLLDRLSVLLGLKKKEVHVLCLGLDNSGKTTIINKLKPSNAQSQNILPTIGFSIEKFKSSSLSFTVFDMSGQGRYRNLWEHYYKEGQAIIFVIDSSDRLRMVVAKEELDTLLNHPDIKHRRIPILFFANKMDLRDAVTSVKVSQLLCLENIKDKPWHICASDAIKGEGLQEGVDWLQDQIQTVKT
Sequence of UniProt Q96B97 (Q96B97 whole entry): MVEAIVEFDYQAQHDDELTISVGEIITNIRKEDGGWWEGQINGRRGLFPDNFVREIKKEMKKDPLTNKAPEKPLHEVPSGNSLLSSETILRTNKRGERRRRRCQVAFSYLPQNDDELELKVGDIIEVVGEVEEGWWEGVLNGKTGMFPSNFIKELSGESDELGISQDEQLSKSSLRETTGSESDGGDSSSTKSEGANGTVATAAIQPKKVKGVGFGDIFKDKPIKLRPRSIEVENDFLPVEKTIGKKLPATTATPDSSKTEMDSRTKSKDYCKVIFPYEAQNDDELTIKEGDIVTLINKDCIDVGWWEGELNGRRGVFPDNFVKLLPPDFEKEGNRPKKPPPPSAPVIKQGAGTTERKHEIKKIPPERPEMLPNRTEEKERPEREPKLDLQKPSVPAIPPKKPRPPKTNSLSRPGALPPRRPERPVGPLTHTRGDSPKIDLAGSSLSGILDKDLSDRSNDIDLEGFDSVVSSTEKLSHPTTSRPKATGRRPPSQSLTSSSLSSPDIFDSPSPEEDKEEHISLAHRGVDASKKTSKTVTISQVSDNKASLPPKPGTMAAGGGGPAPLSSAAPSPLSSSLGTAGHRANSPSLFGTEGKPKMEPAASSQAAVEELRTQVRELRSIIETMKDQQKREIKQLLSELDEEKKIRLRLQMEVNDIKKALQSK
Sequence of UniProt Q9Y333 (Q9Y333 whole entry): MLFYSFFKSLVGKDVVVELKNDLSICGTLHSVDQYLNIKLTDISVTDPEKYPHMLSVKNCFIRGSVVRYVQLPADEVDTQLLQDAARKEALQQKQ
Sequence of UniProt Q96BY9 (Q96BY9 whole entry, one chain of several): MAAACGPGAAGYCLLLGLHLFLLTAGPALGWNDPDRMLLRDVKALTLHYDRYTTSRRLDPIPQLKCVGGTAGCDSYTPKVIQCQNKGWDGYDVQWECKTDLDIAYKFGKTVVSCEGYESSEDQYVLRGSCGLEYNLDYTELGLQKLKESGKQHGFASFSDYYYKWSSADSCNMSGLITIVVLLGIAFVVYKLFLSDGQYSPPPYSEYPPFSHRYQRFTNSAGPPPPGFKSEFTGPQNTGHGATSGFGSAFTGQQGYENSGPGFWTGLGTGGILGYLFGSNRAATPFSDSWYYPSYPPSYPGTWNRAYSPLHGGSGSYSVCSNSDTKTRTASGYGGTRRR
Sequence of UniProt Q9UG63 (Q9UG63 whole entry): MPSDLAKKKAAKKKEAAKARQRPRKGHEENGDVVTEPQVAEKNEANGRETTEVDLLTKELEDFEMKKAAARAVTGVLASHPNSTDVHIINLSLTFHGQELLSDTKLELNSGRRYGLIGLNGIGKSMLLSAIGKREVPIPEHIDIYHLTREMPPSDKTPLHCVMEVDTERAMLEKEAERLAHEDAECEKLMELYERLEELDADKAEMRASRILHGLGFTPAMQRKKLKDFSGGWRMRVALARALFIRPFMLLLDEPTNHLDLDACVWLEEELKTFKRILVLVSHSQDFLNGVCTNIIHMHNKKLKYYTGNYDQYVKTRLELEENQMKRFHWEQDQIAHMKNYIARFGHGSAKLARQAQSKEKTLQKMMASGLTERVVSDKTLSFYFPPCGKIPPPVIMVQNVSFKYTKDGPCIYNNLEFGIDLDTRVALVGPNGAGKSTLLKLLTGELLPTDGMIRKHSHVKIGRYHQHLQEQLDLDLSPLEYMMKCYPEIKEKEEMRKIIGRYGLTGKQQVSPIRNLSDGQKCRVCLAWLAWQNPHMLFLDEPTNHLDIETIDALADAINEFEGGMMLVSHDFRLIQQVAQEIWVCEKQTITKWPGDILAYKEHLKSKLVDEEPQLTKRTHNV
Sequence of UniProt Q9BVI0 (Q9BVI0 whole entry, one chain of several): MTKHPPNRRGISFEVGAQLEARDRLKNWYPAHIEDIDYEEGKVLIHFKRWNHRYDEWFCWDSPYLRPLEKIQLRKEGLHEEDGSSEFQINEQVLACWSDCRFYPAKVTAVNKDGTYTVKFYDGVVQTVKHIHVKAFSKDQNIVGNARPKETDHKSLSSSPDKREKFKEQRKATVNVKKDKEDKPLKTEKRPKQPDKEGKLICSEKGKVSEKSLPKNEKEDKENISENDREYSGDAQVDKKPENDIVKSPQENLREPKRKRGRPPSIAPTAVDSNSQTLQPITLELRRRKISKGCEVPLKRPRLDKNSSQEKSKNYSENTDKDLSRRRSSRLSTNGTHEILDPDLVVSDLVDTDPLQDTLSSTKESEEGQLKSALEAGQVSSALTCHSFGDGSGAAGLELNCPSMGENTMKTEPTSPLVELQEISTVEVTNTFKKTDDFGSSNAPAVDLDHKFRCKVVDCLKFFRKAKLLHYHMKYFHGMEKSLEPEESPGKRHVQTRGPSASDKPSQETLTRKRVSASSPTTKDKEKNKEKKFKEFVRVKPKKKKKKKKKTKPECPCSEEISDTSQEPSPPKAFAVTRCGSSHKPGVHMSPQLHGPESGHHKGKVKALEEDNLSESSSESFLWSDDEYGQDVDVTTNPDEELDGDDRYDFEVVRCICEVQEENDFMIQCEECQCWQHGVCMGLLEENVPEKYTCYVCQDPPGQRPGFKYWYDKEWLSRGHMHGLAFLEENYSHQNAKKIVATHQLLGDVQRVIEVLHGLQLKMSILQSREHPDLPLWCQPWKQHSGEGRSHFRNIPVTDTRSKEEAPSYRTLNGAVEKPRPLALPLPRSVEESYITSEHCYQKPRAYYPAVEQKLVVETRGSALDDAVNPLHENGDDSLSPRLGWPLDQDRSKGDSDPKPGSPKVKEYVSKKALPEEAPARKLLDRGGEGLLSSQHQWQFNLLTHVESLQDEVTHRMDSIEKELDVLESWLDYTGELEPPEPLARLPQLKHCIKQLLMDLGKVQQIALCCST
Sequence of UniProt Q9NRX1 (Q9NRX1 whole entry): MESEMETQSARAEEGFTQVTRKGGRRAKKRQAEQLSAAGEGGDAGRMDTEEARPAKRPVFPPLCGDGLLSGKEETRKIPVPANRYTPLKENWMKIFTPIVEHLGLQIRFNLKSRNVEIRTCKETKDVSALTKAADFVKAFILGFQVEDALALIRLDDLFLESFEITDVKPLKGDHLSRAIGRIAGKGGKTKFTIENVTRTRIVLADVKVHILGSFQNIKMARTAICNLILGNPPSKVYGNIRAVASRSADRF
Sequence of UniProt Q9Y508 (Q9Y508 whole entry): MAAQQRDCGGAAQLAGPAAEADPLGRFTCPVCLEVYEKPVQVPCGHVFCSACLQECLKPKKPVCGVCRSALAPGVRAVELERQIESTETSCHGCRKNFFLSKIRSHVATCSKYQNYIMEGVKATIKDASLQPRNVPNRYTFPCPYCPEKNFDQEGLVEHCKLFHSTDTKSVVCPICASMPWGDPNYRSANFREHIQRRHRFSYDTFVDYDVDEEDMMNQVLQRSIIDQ
Sequence of UniProt Q9BSF4 (Q9BSF4 whole entry): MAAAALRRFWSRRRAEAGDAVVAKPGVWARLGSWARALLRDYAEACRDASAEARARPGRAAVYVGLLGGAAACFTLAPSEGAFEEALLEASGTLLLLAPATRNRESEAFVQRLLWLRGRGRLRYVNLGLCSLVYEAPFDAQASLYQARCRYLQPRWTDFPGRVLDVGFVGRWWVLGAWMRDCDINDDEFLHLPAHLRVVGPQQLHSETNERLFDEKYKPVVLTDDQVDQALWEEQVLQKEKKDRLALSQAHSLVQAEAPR

Target	NP40-soluble protein abundance (concentration: 0.1mM)	NP40-soluble protein abundance (concentration: 0.5mM)	NP40-soluble protein abundance (concentration: 1mM)	NP40-soluble protein abundance (concentration: 2mM)	NP40-soluble protein abundance (concentration: 4mM)	NP40-soluble protein abundance (concentration: 6mM)	NP40-soluble protein abundance (concentration: 8mM)	NP40-soluble protein abundance (concentration: 10mM)
RNF181 (UniProt Q9P0P0)	0.961 ± 0.027	0.925 ± 0.028	1.05 ± 0.077	1.03 ± 0.045	1.01 ± 0.013	1.02 ± 0.05	1.04 ± 0.1	1.09 ± 0.075
UniProt Q9H0F7|Q9H0F7-2|A0A0J9YXT0	1.02 ± 0.063	1.03 ± 0.1	0.914 ± 0.011	0.986 ± 0.12	0.932 ± 0.065	0.904 ± 0.032	0.864 ± 0.061	0.882 ± 0.065
UniProt Q9ULV4|Q9ULV4-2|Q9ULV4-3	0.986 ± 0.021	1.11 ± 0.089	1.16 ± 0.088	1.26 ± 0.17	1.42 ± 0.22	1.53 ± 0.3	1.67 ± 0.33	1.74 ± 0.36
UniProt Q9Y333	0.946 ± 0.08	0.98 ± 0.11	0.973 ± 0.091	0.939 ± 0.1	0.887 ± 0.12	0.989 ± 0.13	0.962 ± 0.089	0.963 ± 0.059
UniProt Q9NZM5	0.985 ± 0.053	0.939 ± 0.14	1.04 ± 0.083	1.03 ± 0.17	1.05 ± 0.16	1.07 ± 0.21	1.18 ± 0.17	1.13 ± 0.093
UniProt Q9BSF4	1.16 ± 0.16	1.09 ± 0.11	1.12 ± 0.085	1.11 ± 0.027	1.18 ± 0.091	1.17 ± 0.037	0.972 ± 0.071	0.97875 ± 0.0002
CLIC4 (UniProt Q9Y696)	1 ± 0.088	0.929 ± 0.063	0.966 ± 0.1	0.88 ± 0.1	0.976 ± 0.13	0.909 ± 0.1	0.973 ± 0.12	0.866 ± 0.08
CBX8 (UniProt Q9HC52)	1.01 ± 0.04	1.04 ± 0.048	1.13 ± 0.013	1.24 ± 0.14	1.42 ± 0.15	1.61 ± 0.15	1.74 ± 0.17	1.86 ± 0.23
AFG3L2 (UniProt Q9Y4W6)	0.998 ± 0.016	0.996 ± 0.016	0.946 ± 0.024	0.969 ± 0.022	0.977 ± 0.022	0.987 ± 0.04	0.988 ± 0.02	0.938 ± 0.014
UniProt Q9Y2S2|Q9Y2S2-2	1.09 ± 0.12	0.991 ± 0.11	0.974 ± 0.12	0.971 ± 0.11	0.948 ± 0.12	0.922 ± 0.13	0.946 ± 0.15	0.912 ± 0.18
CCDC124 (UniProt Q96CT7)	1.01 ± 0.047	0.984 ± 0.019	1.12 ± 0.063	1.17 ± 0.067	1.41 ± 0.17	1.57 ± 0.22	1.61 ± 0.22	2.24 ± 0.18
ATP6V1D (UniProt Q9Y5K8)	1.04 ± 0.016	1.06 ± 0.03	1.04 ± 0.03	1.06 ± 0.022	1.056 ± 0.0052	1.03 ± 0.05	1.02 ± 0.045	0.992 ± 0.018
FBXO28 (UniProt Q9NVF7)	1.09 ± 0.028	1.08 ± 0.13	1.28 ± 0.18	1.31 ± 0.099	1.39 ± 0.12	1.47 ± 0.12	1.42 ± 0.28	1.61 ± 0.25
UniProt Q9H3N1	0.957 ± 0.055	0.947 ± 0.043	0.935 ± 0.04	0.871 ± 0.062	0.858 ± 0.071	0.878 ± 0.091	0.885 ± 0.053	0.859 ± 0.065
SAMM50 (UniProt Q9Y512)	1.13 ± 0.15	1.18 ± 0.19	0.999 ± 0.1	1.13 ± 0.29	1.11 ± 0.19	1.1 ± 0.22	0.985 ± 0.098	0.949 ± 0.17
DDX21 (UniProt Q9NR30)	1.11 ± 0.027	1.1 ± 0.048	1.18 ± 0.026	1.32 ± 0.019	1.56 ± 0.018	1.82 ± 0.028	2.13 ± 0.038	2.698 ± 0.024
UniProt Q9NVX0|Q9NVX0-2|Q9NVX0-3	0.873 ± 0.21	0.823 ± 0.036	1.02 ± 0.079	1.05 ± 0.083	1.01 ± 0.12	0.996 ± 0.14	0.963 ± 0.022	1.02 ± 0.17
UniProt Q92900|Q92900-2	1.01 ± 0.025	1.01 ± 0.04	0.936 ± 0.034	0.971 ± 0.065	0.957 ± 0.049	0.937 ± 0.057	0.898 ± 0.035	0.884 ± 0.011
MTMR6 (UniProt Q9Y217)	1.068 ± 0.0063	1.02 ± 0.027	0.967 ± 0.016	0.969 ± 0.01	0.93 ± 0.031	0.907 ± 0.0098	0.947 ± 0.034	0.913 ± 0.042

Target	NP40-soluble protein abundance (concentration: 0.1mM)	NP40-soluble protein abundance (concentration: 0.5mM)	NP40-soluble protein abundance (concentration: 1mM)	NP40-soluble protein abundance (concentration: 2mM)	NP40-soluble protein abundance (concentration: 4mM)	NP40-soluble protein abundance (concentration: 6mM)	NP40-soluble protein abundance (concentration: 8mM)	NP40-soluble protein abundance (concentration: 10mM)
UniProt Q9BVI0|A0A0A0MT13|Q5JWZ0|Q5JXL1	1.11 ± 0.068	1.07 ± 0.12	1.19 ± 0.078	1.27 ± 0.057	1.52 ± 0.056	1.553 ± 0.012	1.77 ± 0.08	1.71 ± 0.071
PNO1 (UniProt Q9NRX1)	1.04 ± 0.082	1.09 ± 0.17	1.14 ± 0.19	1.15 ± 0.28	1.09 ± 0.27	1.09 ± 0.3	1.15 ± 0.28	1.15 ± 0.32
UniProt Q9Y3D9|J3QLR8	1.01 ± 0.17	1.01 ± 0.19	1.61 ± 0.35	1.69 ± 0.093	1.771 ± 0.00083	1.61 ± 0.061	1.49 ± 0.28	1.73 ± 0.19
NOP58 (UniProt Q9Y2X3)	1.01 ± 0.049	1.02 ± 0.019	1.07 ± 0.075	1.19 ± 0.044	1.4 ± 0.066	1.58 ± 0.13	1.77 ± 0.11	2.07 ± 0.16
UniProt Q9Y3L3|Q9Y3L3-2	0.998 ± 0.025	1 ± 0.045	0.994 ± 0.018	0.988 ± 0.099	0.981 ± 0.04	0.991 ± 0.052	0.958 ± 0.019	1.01 ± 0.034
UniProt Q9BVP2|Q9BVP2-2	1.31 ± 0.073	1.3 ± 0.094	1.34 ± 0.11	1.51 ± 0.19	1.68 ± 0.17	1.73 ± 0.13	1.77 ± 0.2	1.88 ± 0.072
UniProt Q96B97|Q96B97-2	0.941 ± 0.12	0.938 ± 0.1	0.962 ± 0.1	0.943 ± 0.13	0.949 ± 0.1	0.935 ± 0.098	0.982 ± 0.11	0.966 ± 0.12
ULBP2 (UniProt Q9BZM5)	0.893 ± 0.085	0.86 ± 0.1	0.918 ± 0.073	0.884 ± 0.1	0.907 ± 0.098	0.89 ± 0.043	0.916 ± 0.1	0.925 ± 0.088
SF3B5 (UniProt Q9BWJ5)	1.1 ± 0.16	1.11 ± 0.16	1.17 ± 0.23	1.27 ± 0.2	1.25 ± 0.21	1.33 ± 0.15	1.31 ± 0.19	1.38 ± 0.22
UniProt Q99828|Q99828-2	0.956 ± 0.08	0.981 ± 0.11	1.02 ± 0.081	1.02 ± 0.084	1.02 ± 0.092	1 ± 0.12	0.996 ± 0.11	0.911 ± 0.12
UniProt Q9H8M2|Q9H8M2-3|Q9H8M2-6	0.966 ± 0.054	1.05 ± 0.13	1.03 ± 0.085	0.995 ± 0.033	1.04 ± 0.11	1.13 ± 0.12	1.11 ± 0.029	1.09 ± 0.04
UniProt Q96BY9|H0YAZ1	1.08 ± 0.15	1.08 ± 0.064	1.09 ± 0.15	1.1 ± 0.094	1.03 ± 0.11	1.01 ± 0.1	1.05 ± 0.19	1.07 ± 0.22
UniProt Q9Y2X0-2|Q9Y2X0-3|Q9Y2X0	1.09 ± 0.2	1.07 ± 0.21	1.04 ± 0.17	1.16 ± 0.28	1.08 ± 0.21	1.11 ± 0.16	1.12 ± 0.18	1.04 ± 0.19
NUDC (UniProt Q9Y266)	0.924 ± 0.044	0.938 ± 0.06	0.931 ± 0.058	0.88 ± 0.077	0.852 ± 0.063	0.893 ± 0.076	0.885 ± 0.056	0.872 ± 0.069
RNF114 (UniProt Q9Y508)	0.95 ± 0.011	0.967 ± 0.032	0.924 ± 0.041	0.91 ± 0.068	0.895 ± 0.057	0.897 ± 0.056	0.876 ± 0.072	0.888 ± 0.084
UniProt Q9UKZ1	1.52 ± 0.81	1.19 ± 0.11	1.4 ± 0.41	2.81 ± 2.7	1.26 ± 0.14	1.24 ± 0.11	1.29 ± 0.15	1.36 ± 0.051
UniProt Q9UG63|Q9UG63-2	1.1 ± 0.076	1.11 ± 0.014	1.07 ± 0.072	1.35 ± 0.072	1.83 ± 0.061	2.15 ± 0.12	2.39 ± 0.11	2.744 ± 0.018
UniProt Q9BW83|Q9BW83-2	0.972 ± 0.019	1.05 ± 0.059	0.971 ± 0.02	0.958 ± 0.013	0.911 ± 0.036	0.95 ± 0.018	0.916 ± 0.016	0.944 ± 0.0068
UniProt Q9Y6A4	1.09 ± 0.027	1.04 ± 0.076	0.962 ± 0.024	0.968 ± 0.1	1.01 ± 0.05	0.964 ± 0.087	1.01 ± 0.05	0.957 ± 0.11

— the supplement of paper PMC6411743
